Activity calls are given as the source filed them. The call rests on the fitted dose curve.
Key:
Experiment in all cases: Confirmatory Screen for Target Class Profiling of Small Molecule Inhibitors of Methyltransferases (AID 1745852); on activity change, negative = inhibition: on the % scale 0 is the no-effect control and ±100 the full control effect
[1] = target: Catechol O-methyltransferase (Homo sapiens) (UniProt P21964); conditions: MTase-Glo luminescence, SAH detection, recombinant enzyme; measured here: COMT max response; stronger effect = lower value
[2] = target: Guanidinoacetate N-methyltransferase (Homo sapiens) (UniProt Q14353); conditions: MTase-Glo luminescence, SAH detection, recombinant enzyme; activity change, negative = inhibition: at 57.3 µM (top of the series) unless noted; series mostly up to 57.3 µM
[3] = target: Nicotinamide N-methyltransferase (Homo sapiens) (UniProt P40261); conditions: MTase-Glo luminescence, SAH detection, recombinant enzyme; measured here: NNMT max response; stronger effect = lower value
[4] = target: Phenylethanolamine N-methyltransferase (Homo sapiens) (UniProt P11086); conditions: MTase-Glo luminescence, SAH detection, recombinant enzyme; measured here: PNMT max response; stronger effect = lower value
Potency means the concentration at half of the fitted maximal effect.

Nicotinamide N-methyltransferase (Homo sapiens), sequence (P40261 whole entry, looked up): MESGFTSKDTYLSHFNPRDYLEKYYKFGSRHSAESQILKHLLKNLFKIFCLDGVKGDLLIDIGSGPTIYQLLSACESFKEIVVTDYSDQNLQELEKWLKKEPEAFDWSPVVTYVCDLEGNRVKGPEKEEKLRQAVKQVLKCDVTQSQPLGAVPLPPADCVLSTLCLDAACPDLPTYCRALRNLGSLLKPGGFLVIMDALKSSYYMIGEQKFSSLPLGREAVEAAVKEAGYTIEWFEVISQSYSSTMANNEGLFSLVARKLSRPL
Catechol O-methyltransferase (Homo sapiens), sequence (P21964 whole entry, looked up): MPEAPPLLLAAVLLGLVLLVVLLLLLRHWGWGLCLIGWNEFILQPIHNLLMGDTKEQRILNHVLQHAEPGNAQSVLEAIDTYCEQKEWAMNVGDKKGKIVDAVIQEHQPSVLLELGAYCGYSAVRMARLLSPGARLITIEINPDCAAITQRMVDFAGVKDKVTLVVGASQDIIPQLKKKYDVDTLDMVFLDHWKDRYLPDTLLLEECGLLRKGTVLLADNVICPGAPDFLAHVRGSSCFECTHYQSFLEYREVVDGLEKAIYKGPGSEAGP
Phenylethanolamine N-methyltransferase (Homo sapiens), sequence (P11086 whole entry, looked up): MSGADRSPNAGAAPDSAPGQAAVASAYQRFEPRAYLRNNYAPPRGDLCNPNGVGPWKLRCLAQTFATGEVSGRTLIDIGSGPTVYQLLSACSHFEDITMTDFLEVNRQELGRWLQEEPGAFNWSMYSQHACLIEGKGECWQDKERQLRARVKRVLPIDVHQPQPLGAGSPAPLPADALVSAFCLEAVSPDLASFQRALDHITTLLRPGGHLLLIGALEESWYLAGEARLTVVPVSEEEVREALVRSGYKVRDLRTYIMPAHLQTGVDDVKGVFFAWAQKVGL

| SMILES | activity [1] | Potency [2] | activity [3] | activity [4] | activity change, negative = inhibition [2] |
| --- | --- | --- | --- | --- | --- |
| CC(C)CCNC(=O)c1ccc2c(=O)[nH]c3c(C(=O)NC(C)C)sc(=S)n3c2c1 | -37.8% | 27.1 µM (active) | -37.9% | -33.6% |  |
| OC1(Cn2ccnc2)CCN(Cc2ccccc2Cn2cccn2)CC1 | 3.04% |  | 4.14% | 5.79% | 3.7% |
| Cc1ccc(NC(=O)CSc2nnc3n(CC(C)C)c(=O)c4ccccc4n23)cc1 | 1.84% | inactive | -8.6% | -2.78% |  |
| Cc1oc(C(=O)O)cc1COc1ccc2c(-c3ccccc3)cc(=O)oc2c1C | -34.8% | 27.1 µM (active) | -43.8% | -32.8% |  |
| O=C(CCc1nnc2n(Cc3ccc(Cl)cc3)c(=O)c3ccccc3n12)NCCN1CCCC1 | 4.15% |  | -12.3% | 0% | 1.71% |
| COc1ccc(CCN2C(=O)c3ccc(-c4ccco4)n3CC2(C)C(=O)NC2CCCC2)cc1OC (configuration not stated) | -9.3% |  | -65.9% | -5.82% | -6.46% |
| CCOc1cc(OCC)c2c(-c3ccccc3)cc(=O)oc2c1 | -64.6% | 15.2 µM (active) | -49.7% | -65.2% |  |
| CC(NC(=O)c1ccc2c(=O)nc3c(-c4cccc(F)c4)n[nH]n3c2c1)c1ccc(F)cc1 (configuration not stated) | -18.4% | 13.6 µM (active) | -28.4% | -25.5% |  |
| Cc1ccc(NS(=O)(=O)c2ccc3c(c2)[C@H]2C=CC[C@H]2[C@@H](c2cccc(Cl)c2)N3)c(C)c1 | -11.2% |  | -16.4% | -18.5% | -14.3% |
| O=C(NCc1ccc(Cl)cc1)c1ccc2c(=O)nc3c(-c4ccccc4F)n[nH]n3c2c1 | -4.08% |  | -14.9% | -19.4% | -1.1% |
| COc1ccc(-c2n[nH]n3c2nc(=O)c2ccc(C(=O)NC(C)c4ccc(F)cc4)cc23)cc1 (configuration not stated) | -18.7% |  | -25% | -17.7% | -8.96% |
| O=C(Nc1ccc(F)c(Cl)c1)N1CCn2cccc2C1Cc1ccccc1 (configuration not stated) | -2.26% |  | -5.36% | -6.59% | 1.87% |
| CC1(C)[C@H](Cc2cc(-c3ccccc3)on2)C[C@@H]1NCC1CC1 | 1.83% |  | -6.44% | -13.1% | -0.152% [at 85.7 µM] |
| CC1CC(C)CN(S(=O)(=O)c2ccc3c(c2)oc(=O)n3CC(=O)Nc2cccc(F)c2)C1 (configuration not stated) | 1.38% |  | -0.567% | -52.9% | 0% |
| COc1ccnc(-c2nnc3ccc(Nc4cc(OC)c(OC)c(OC)c4)nn23)c1 | -13.7% |  | -18% | -25.6% | -8.44% [at 85.7 µM] |
| COc1ccc(CCNc2nc3c(S(=O)(=O)c4ccccc4)nnn3c3ccccc23)cc1OC | -10.7% |  | -17.5% | -12.4% | -7.04% |
| O=C(CCc1nnc2n(Cc3ccc(F)cc3)c(=O)c3ccccc3n12)NCCN1CCCC1 | -4.07% |  | -16.1% | 2.1% | -0.511% |
| O=C(CCc1ccccc1)N1CCNc2cnc(Nc3cccnc3)nc2C1 | -28.2% |  | -21.6% | -41.2% | -16.6% [at 85.7 µM] |
| O=C(Cn1ccc2cc(S(=O)(=O)N3CCCCC3)ccc21)NCCCN1CCCCC1 | -5.54% |  | -8.24% | -7.19% | -0.43% |
| CC1(C(=O)NC2CCCC2)Cn2c(c(-n3cccc3)c3ccccc32)C(=O)N1Cc1ccccn1 (configuration not stated) | 1.3% |  | -46.2% | 0% | 1.85% |

| SMILES | activity [1] | Potency [2] | activity [3] | activity [4] | activity change, negative = inhibition [2] |
| --- | --- | --- | --- | --- | --- |
| Cc1cc(-c2nc3ccncc3[nH]2)c(C)[nH]1 | -4.56% |  | -25.8% | -11.2% | 3.2% [at 114 µM] |
| CC[C@H](C)NC(=O)c1sc(=S)n2c1[nH]c(=O)c1cc(Cl)ccc12 | -75.3% | 24.1 µM (active) | -78.5% | -77% |  |
| O=C(NCCCN1CCc2ccccc2C1)C1CCc2ncc(-c3ccc(F)cc3)n2C1 (configuration not stated) | -4.39% |  | 3.39% | -4.05% | -6.35% |
| COc1cccc(NC(=O)Cn2c(=O)oc3cc(S(=O)(=O)N4CCCC4)ccc32)c1 | 3.1% |  | 4.37% | -58.7% | 0.138% |
| CC(=O)NC1CC2(CCN(Cc3ccc(O)cc3)CC2)c2ccccc21 (configuration not stated) | 6.67% |  | 12.2% | 5.3% | 7.28% [at 85.7 µM] |
| CC1CCCCC1NC(=O)C1(C)Cn2c(cc3sccc32)C(=O)N1Cc1ccc(Cl)cc1 (configuration not stated) | -7.44% |  | -8.12% | -8.77% | -6.06% |
| Cc1nn(C(=O)CCC(=O)N2CCC(Cc3nncn3CC3CC3)CC2)c2ccccc12 | 6.63% |  | -59.9% | 7.75% | 3.09% |
| COc1cccc(CN2CCCC3(CNc4ccccc4[S+](=O)([O-])N3)C2)c1 (configuration not stated) | -4.83% |  | -12.2% | -3.23% | -8.51% |
| COc1ccc(CC(=O)Nc2ccc3ncnc(N4CCCC4)c3c2)c(Cl)c1 | -2.51% |  | -30.7% | -8.25% | -0.581% |
| Cc1ccc(CNC(=O)c2ccc3c(=O)[nH]c4c(C(=O)NC(C)C)sc(=S)n4c3c2)cc1 | -30.2% |  | -65.3% | -17.2% | -7.1% |
| CN(Cc1ccccc1)C1(C(=O)NC2CCC(O)CC2)Cc2ccccc2C1 (configuration not stated) | 2.67% |  | 7.08% | 6.38% | 3.98% |
| CCOC(=O)CC1(NC(=O)N2CCn3cccc3C2Cc2ccccc2)CCCCC1 (configuration not stated) | 2.42% | inactive | -6.48% | -4.39% |  |
| Cc1noc(C)c1-c1cc2c(cc(C)n2CCN(C)C)c(Nc2ccncn2)n1 | -14.2% |  | -15.3% | -28.6% | -6.67% [at 85.7 µM] |
| COc1ccc(CCNC(=O)CCc2nnc3n(CC(C)C)c(=O)c4ccccc4n23)cc1OC | -6.74% |  | -43.7% | -6.97% | -2.85% |
| COc1cc(F)ccc1-c1cc(-c2ccc(=O)[nH]c2)c2cncn2c1 | -95.1% |  | -11% | -5.79% | -5.99% [at 85.7 µM] |
| Cc1nc2cccnc2n1CC1CCCN(S(=O)(=O)c2ccc3c(c2)OCCO3)C1 (configuration not stated) | 2.68% |  | -4.66% | -0.0682% | -0.116% |
| O=C1c2ccccc2C(=O)c2c1cccc2S(=O)(=O)Nc1ccc(Cl)cc1 | 0.0726% |  | -1.28% | -37% | -0.67% |
| O=C(O)c1ccc2c(c1)C1C=CCC1C(c1cccc(F)c1)N2 (configuration not stated) | -2.11% |  | 0.825% | -2.83% | 2.71% |
| COc1ccc(CCN2C(=O)c3cc4occc4n3CC2(C)C(=O)NC2CCCCCC2)cc1OC (configuration not stated) | -3.67% |  | -64.2% | -5.31% | -1.83% |
| CCCn1c(=O)c2ccccc2n2c(=O)n(CC(=O)c3cccc(Cl)c3)nc12 | -8.93% |  | -46.1% | -9.61% | -4.81% |

| SMILES | activity [1] | Potency [2] | activity [3] | activity [4] | activity change, negative = inhibition [2] |
| --- | --- | --- | --- | --- | --- |
| O=C(NCc1cccc(Cl)c1)c1cnc2c(c1)N(C(=O)Cc1ccc(O)cc1)CCC2 | -2.5% |  | -5.79% | -1% | -3.31% [at 85.7 µM] |
| O=[S+]1([O-])NC2(CCCN(Cc3c(F)cccc3Cl)C2)COc2ccccc21 (configuration not stated) | -6.32% |  | -5.33% | -3.56% | 2.18% |
| Cc1ccsc1CCNC(=O)Cn1c(=O)oc2cc(S(=O)(=O)N3CCCC3)ccc21 | -8.14% |  | -5.53% | -81.8% | -1.17% |
| O=C(OCc1ccccc1)N1CCOCC12CCN(Cc1c[nH]c3ccccc13)CC2 | 6.86% |  | 5.55% | 1.46% | 9.15% [at 85.7 µM] |
| CCN1CCN(c2nc3c(S(=O)(=O)c4ccc(C)cc4)nnn3c3ccccc23)CC1 | -6.68% |  | -16.7% | -10.8% | -2.1% |
| CCN(CC)CCCNC(=O)CCc1nnc2n(Cc3ccccc3)c(=O)c3ccccc3n12 | 1.43% |  | -2.92% | 0.626% | 0% |
| O=C(O)c1ccc2c(c1)C1C=CCC1C(c1ccc(Cl)cc1)N2 (configuration not stated) | -24.7% | 42.9 µM (active) | -22.4% | -23.3% |  |
| COc1cccc(N2C(=O)NC(=NC3CCCCC3)C23CCCN(CC2CCCCC2)C3)c1 (configuration not stated) | -0.686% |  | -50.3% | 1.19% | 10.7% |
| Cc1ccc(C(=O)O)c2c1N[C@H](c1cccc(Cl)c1)C1CC=CC21 (some centres not stated) | 2.41% | inactive | 3.29% | 2.81% |  |
| COc1ccc(OC)c2c1cc1n2CC(C)(C(=O)NC2CCCCCC2)N(Cc2ccccn2)C1=O (configuration not stated) | 3.33% | inactive | -20.5% | -2.24% |  |
| O=C(CCCc1nnc2n3nc(-c4ccccc4)nc3c3ccccc3n12)N1CCC(N2CCCCC2)CC1 | -14.2% |  | -20.9% | -10.5% | -7.55% |
| Cc1cc(F)ccc1NS(=O)(=O)c1ccc2[nH]c3c(c2c1)CCCC3 | 0% |  | -33.2% | 0% | 0.252% |
| CCCCNC(=O)c1cccc(-c2cc(N3CCN(C)CC3)nc(N)n2)c1 | -2.86% |  | -3.76% | -4.09% | -5.28% |
| COC1CCN(c2cc(-c3ccsc3)nc3c(C)noc23)CC1 | -4.15% |  | -17% | -10.4% | -0.422% [at 85.7 µM] |
| COc1ccc(-c2cc(C(=O)NCc3cccnc3)c3c(c2)N(C)CCO3)cc1OC | 3.17% |  | -0.0858% | -0.493% | 8.84% [at 85.7 µM] |
| CCCCN1C(=O)c2cc(C(=O)NCc3ccc(OC)cc3OC)nn2CC1(C)C(=O)NC1CCCC1 (configuration not stated) | 0.43% |  | -36.8% | -3.65% | 0% |
| OCC1(Cc2ccccc2)CCCN(Cc2cn[nH]c2-c2ccc(F)cc2)C1 (configuration not stated) | 5.88% |  | 0.855% | 5.69% | 4.38% |
| CCCC1c2cccn2CCN1C(=O)Nc1cccc(C(F)(F)F)c1 (configuration not stated) | -5.53% |  | -7.32% | -5.65% | -0.7% |
